For 108 compounds, B-score results are on record in PubChem BioAssay AID2553 (Johns Hopkins Ion Channel Center, 2010).

The whole screen tested about 310,000 compounds, of which about 3,300 (1.1%) were called active. This is one part of a sample in which actives are shown more often than they occur.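 Rule for the calls: active = B-score under library mean minus 3 SD, initial fluorescence not abnormally high, positive integrated signal ratio; inactive = the rest.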

Short transient receptor potential channel 6 (Mus musculus), sequence (Q61143 whole entry, looked up): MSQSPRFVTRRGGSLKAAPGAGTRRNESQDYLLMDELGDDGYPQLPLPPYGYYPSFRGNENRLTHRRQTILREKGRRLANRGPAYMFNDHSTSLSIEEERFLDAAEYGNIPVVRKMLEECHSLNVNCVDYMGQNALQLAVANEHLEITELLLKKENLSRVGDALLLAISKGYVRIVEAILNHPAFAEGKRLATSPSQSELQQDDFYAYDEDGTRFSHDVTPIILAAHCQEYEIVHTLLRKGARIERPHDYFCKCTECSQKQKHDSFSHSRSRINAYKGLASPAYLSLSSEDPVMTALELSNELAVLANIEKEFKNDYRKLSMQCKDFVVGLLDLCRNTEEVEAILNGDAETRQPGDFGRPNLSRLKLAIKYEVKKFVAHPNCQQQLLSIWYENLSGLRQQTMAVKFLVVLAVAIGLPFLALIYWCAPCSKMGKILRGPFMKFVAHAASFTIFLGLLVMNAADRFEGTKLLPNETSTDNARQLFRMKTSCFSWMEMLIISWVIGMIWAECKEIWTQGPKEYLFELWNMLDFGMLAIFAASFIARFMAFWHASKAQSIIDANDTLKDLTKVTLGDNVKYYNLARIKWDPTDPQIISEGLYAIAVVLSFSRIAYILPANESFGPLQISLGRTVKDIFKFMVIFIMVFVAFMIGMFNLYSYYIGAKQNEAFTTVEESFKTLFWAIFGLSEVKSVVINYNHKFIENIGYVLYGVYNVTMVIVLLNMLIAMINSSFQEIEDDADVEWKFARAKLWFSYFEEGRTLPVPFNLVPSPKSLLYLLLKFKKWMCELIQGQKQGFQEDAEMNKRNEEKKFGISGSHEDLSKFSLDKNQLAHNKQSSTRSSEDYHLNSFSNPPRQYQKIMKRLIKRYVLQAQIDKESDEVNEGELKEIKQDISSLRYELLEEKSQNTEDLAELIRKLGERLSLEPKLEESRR

This experiment has as its target Short transient receptor potential channel 6 (Mus musculus) (UniProt Q61143). The experiment in a line: mouse TRPC6 channel inhibitors, primary screen, cell-based, HEK293, membrane potential dye (AID 2553).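 For B-score: B-score derived from integrated fluorescence ratio over the kinetic read; more negative B-score means stronger inhibition of depolarization.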 The settings on record: ACh-evoked depolarization, at 10 µM; active compounds read low.
For the compound `Cn1c(NC(=O)c2ccc3c(c2)OCO3)cc(=O)n(C)c1=O`, the B-score result was “inactive”.

Take `CC(NC(=S)Nc1ccc(OC(F)F)cc1)c1ccc(F)cc1` (stereo not drawn): the B-score was -5.09 (active).

`COc1ccccc1C(=O)Nc1ccc(Nc2ccccc2)cc1`: the B-score entry was “inactive”.

As for `O=C(NCCCN1CCCCC1)C1CCCN(c2ncnc3c2nc2n3CCCCC2)C1` (stereo not drawn), the B-score entry is “inactive”.

On to `O=S(=O)(Nc1nccs1)c1ccc2c(c1)OCCO2`, for which the B-score result was “inactive”.

Turning to `CC12C(=O)N(c3ccccc3)C(=O)C1C(c1ccccc1)N1CCCN12` (stereo not drawn), the B-score entry was “inactive”.

Turning to `Cc1nn(-c2ccc([N+](=O)[O-])cc2)c(N)c1-c1ccccc1`, the B-score result is “inactive”.

As to `S=C(Nc1ccc(Cl)cc1Cl)N1CCCC1`, the B-score entry is “inactive”.

On to `CC(=O)c1c(O)cc2n(c1=O)-c1ccc(Cl)cc1C2(C)C`, for which the B-score entry is “inactive”.

For `COc1ccc(Cl)cc1C(=O)NNC(=S)NC(=O)/C=C/c1ccco1`, the B-score entry was “inactive”.

In the case of `Cc1nc(/N=C(\N)NC(=O)NC2CCCCC2)nc2ccccc12`, the B-score entry is “inactive”.

Take `CCC(c1nnnn1C1CCCC1)N1CCN(C(=O)c2ccco2)CC1` (stereo not drawn): the B-score entry was “inactive”.

As to `Cc1ccc(NC2CCCN(C(=O)CCC3(C)CC3)C2)cc1C` (stereo not drawn), the B-score was -5.8 (active).

Consider `CCOC(=O)N1CCC(NC(=O)CN2C(=O)COc3ccc(C(C)(C)C)cc32)CC1`, for which the B-score is -7.85 (active).

For the compound `Cc1nc(NCCN)c(C#N)c2c1COC(C)(C)C2`, the B-score result is “inactive”.

As to `O=C(c1ccc(-n2cnnn2)cc1)N1CCN(C(c2ccccc2)c2ccccc2)CC1`, the B-score is -5.27 (active).

With `CCc1nnc(NC(=O)CSc2nnnn2-c2cccc(C(C)=O)c2)s1`, the B-score entry was “inactive”.

For the compound `Cc1c(C(=O)N(C)CCc2cnn(C)c2)oc2c(F)cccc12`, the B-score result is “inactive”.

With `COc1ccc(NC(=O)CCS(=O)(=O)c2cc3c(cc2Cl)NC(=O)CO3)cc1OC`, the B-score entry was “inactive”.

For `Cc1ccccc1-n1nnnc1SCCCC(=O)c1ccc(F)cc1`, the B-score entry is “inactive”.

For `CCOC(=O)c1cc2c(n(-c3ccc(C)cc3)c1=O)CCCC2=O`, the B-score entry was “inactive”.

For `CCCCCOc1ccc(CSC2=NCCN2)cc1[N+](=O)[O-]`, the B-score is -7.13 (active).

For `CCN1C(=S)N[C@@H](CCc2ccccc2)[C@H](C(=O)OC)[C@H]1C`, the B-score entry is “inactive”.

`O=C(CCN1CCCO1)N1CCCC(N2CCN(c3cccc(C(F)(F)F)c3)CC2)C1` (stereo not drawn): the B-score entry was “inactive”.

For the compound `COc1ccccc1Oc1ccc(N2CC(C(=O)OCC(=O)c3ccc(F)cc3)CC2=O)cc1` (stereo not drawn), the B-score result was “inactive”.

For `O=C(Nc1cccc(Cl)c1N1CCOCC1)c1cccnc1`, the B-score result is “inactive”.

On to `CC(=O)c1ccc(N2Cc3ccccc3C2)cc1`, for which the B-score entry is “inactive”.

Regarding `N#C/C(C(=S)Nc1ccccc1)=C1/NN=C(N2CCOCC2)N1c1ccccc1`, the B-score result is “inactive”.

In the case of `COc1ccc(Cn2c(=O)cc(C)[nH]c2=S)cc1`, the B-score result was “inactive”.

Turning to `Cc1cc(=O)[nH]c(SCc2ccc(Cl)cc2)n1`, the B-score result was “inactive”.

Take `C=CCNC(=O)c1ccccc1NC(=O)c1ccc(Cl)c(S(=O)(=O)Nc2cccc(C)c2C)c1`: the B-score result is “inactive”.

Consider `CCc1ccc(N2CC(C(=O)Nc3ccc(S(=O)(=O)Nc4nccs4)cc3)CC2=O)cc1` (stereo not drawn), for which the B-score result was “inactive”.

As to `Cc1cc(C)c2nc3nc(C)cc(C)c3c(N)c2c1`, the B-score was -5.04 (active).

As to `CCN(CC)CCNc1ccc(Cl)cc1[N+](=O)[O-]`, the B-score entry is “inactive”.

For the compound `C=C(C)c1cccc(C(C)(C)NC(=O)N2CCN(c3ncccn3)CC2)c1`, the B-score result was “inactive”.

As to `O=C(CNc1cccc(S(=O)(=O)N2CCCCC2)c1)Nc1ccccc1F`, the B-score result was “inactive”.

For `Cc1ccc(Oc2nc(-c3ccccn3)nc3ccccc23)cc1`, the B-score entry was “inactive”.

Take `Cc1cc(N2CCN(S(=O)(=O)c3ccc(C)c(C)c3)CC2)c2ccccc2n1`: the B-score was -5.95 (active).

Regarding `CCCCc1nc(NCCN)c(C#N)c2c1CSC(C)(C)C2`, the B-score was -5.09 (active).

On to `CCN1CCN(c2ccc([N+](=O)[O-])cc2C(=O)c2ccc(Cl)cc2)CC1`, for which the B-score is -6.09 (active).

For the compound `Cc1cc(Nc2ccc(Cl)cc2)nc(N2CCOCC2)n1`, the B-score result was “inactive”.

For `CCC(C)(C)N=C(NC#N)Nc1cccnc1`, the B-score result was “inactive”.

With `N=c1c2c3c(sc2ncn1N)CCCC3`, the B-score result is “inactive”.

Turning to `CN(C)c1cc(N)c2ccccc2n1` (tested in a mixture with another compound), the B-score is -9.26 (active).

As for `C#CC(CCN1CCCCC1)(OC)c1ccccc1` (stereo not drawn), the B-score result is “inactive”.

As for `CCOc1ccccc1NC(=S)N1CCN(c2cccc(C)c2C)CC1`, the B-score result is “inactive”.

As for `CCOC(=O)C1=C(CN2CCc3ccccc32)NC(=O)NC1c1ccc(Cl)cc1` (stereo not drawn), the B-score result is “inactive”.

Regarding `CC(Nc1nc(N2CCOCC2)nc2ccccc12)c1ccccc1` (stereo not drawn), the B-score result was “inactive”.

For the compound `Cc1nn(C)cc1C(=O)c1ccccc1`, the B-score entry is “inactive”.

On to `Cc1ccc(S(=O)(=O)N(Cc2ccccc2)c2ccccn2)cc1[N+](=O)[O-]`, for which the B-score entry was “inactive”.

In the case of `COc1ccc(Br)cc1/C=N/n1c(C)nnc1C`, the B-score was -5.36 (active).

Turning to `O=C(NNS(=O)(=O)c1ccc(Cl)cc1)C1CCN(Cc2ccccc2)CC1`, the B-score is -7.9 (active).

For the compound `COc1ccc(CN2C3CCCC2CC(NC(=O)c2cccc(F)c2)C3)cc1` (stereo not drawn), the B-score result was “inactive”.

As for `COc1ccc(C(C#N)Nc2ccc(C)cc2)cc1` (stereo not drawn), the B-score result was “inactive”.

For the compound `Cc1c(Br)ccc(NC(=O)COc2ccccc2C(N)=O)c1C`, the B-score entry is “inactive”.

On to `CCOC(=O)N1CCN(C(=O)COc2ccc3oc4c(c3c2)CCCC4)CC1`, for which the B-score is -5.45 (active).

Take `O=C(c1cccc(-n2cccc2)c1)N1CCN(S(=O)(=O)c2ccc(F)cc2)CC1`: the B-score was -5.32 (active).

With `CCCCN(CCCC)CC(O)Cn1c2ccccc2c(=O)c2ccccc21` (stereo not drawn), the B-score was -5.74 (active).

With `O=C(CSc1cccc[n+]1[O-])c1ccc(Cl)cc1`, the B-score result is “inactive”.

Consider `CC(C)(C)Nc1nc(-c2ccccn2)nc2ccccc12`, for which the B-score is -6.28 (active).

`C=CC1=C(C(=O)O)N2C(=O)[C@@H](NC(=O)/C(=N/OCC(=O)O)c3csc(N)n3)[C@H]2SC1`: the B-score entry was “inactive”.

`CN1CCN(C(=O)N2c3ccccc3CCc3ccccc32)CC1`: the B-score was -6.16 (active).

On to `COc1cc2c(cc1OC)C(c1cccc([N+](=O)[O-])c1)=NCC2`, for which the B-score result is “inactive”.

For the compound `CS(=O)(=O)N(CC(O)Cn1c2ccccc2c2ccccc21)c1cccc2ccccc12` (stereo not drawn), the B-score entry was “inactive”.

Take `Cn1c(=NC(=O)c2ccco2)sc2cccc(F)c21`: the B-score result was “inactive”.

Consider `Cn1c(=O)cc(OCCCC(=O)N2CCN(Cc3ccc4c(c3)OCO4)CC2)c2ccccc21`, for which the B-score entry is “inactive”.

For `O=C(CN1C(=O)S/C(=C\c2ccccc2F)C1=O)NCCCn1ccnc1`, the B-score result was “inactive”.

Take `CCOC(=O)C1CCN(Cc2c(C(=O)N3CCOCC3)nc3c(C)cccn23)CC1`: the B-score entry is “inactive”.

For `CN1CCN(S(=O)(=O)c2cccc(C(=O)N3CCc4ccccc43)c2)CC1`, the B-score entry was “inactive”.

On to `CNC(=O)c1ccsc1NC(=O)c1ccc(S(=O)(=O)N2CCOCC2)cc1`, for which the B-score entry was “inactive”.

Turning to `O=C(CN1C(=O)S/C(=C\c2ccccc2Cl)C1=O)NC1C=CS(=O)(=O)C1` (stereo not drawn), the B-score result was “inactive”.

With `CC(C)C(=O)N1CC(=O)Nc2ccc(F)cc2C1c1ccc(F)cc1` (stereo not drawn), the B-score entry is “inactive”.

Regarding `O=S(=O)(c1cccc(Cn2nnc(-c3ccc(F)cc3)n2)c1)N1CCOCC1`, the B-score was -5.77 (active).

For the compound `CC1(C)COC(c2cccn2Cc2ccccc2Cl)=N1`, the B-score result was “inactive”.

In the case of `CCCCc1nc(NCc2ccccc2)c(C#N)c2c1CCCC2`, the B-score entry is “inactive”.

With `CCc1ccc(/C=N/NC(=O)c2ccc(OC3CCCC3)cc2)s1`, the B-score entry was “inactive”.

Turning to `CC(C)c1ccc(OCC(O)CN2CCN(c3ccccn3)CC2)cc1` (stereo not drawn), the B-score entry is “inactive”.

For the compound `CCN1CCN(C(C(=O)NC2CCCC2)c2cc3c(cc2[N+](=O)[O-])OCO3)CC1` (stereo not drawn), the B-score entry is “inactive”.

Turning to `CCCC(=O)C1CCN(Cc2ccccc2)CC1`, the B-score entry is “inactive”.

Turning to `COc1ccc(CC(=O)Nc2sc(Cc3ccccc3)c(C)c2C(N)=O)cc1`, the B-score was -7.08 (active).

Take `COCCCNCCOCCOc1ccc(Cl)cc1Br`: the B-score result is “inactive”.

Turning to `COc1cccc2c1OCC(CN1CCN(C3CCCCC3)C(CCO)C1)=C2` (stereo not drawn), the B-score result was “inactive”.

Take `CC(Sc1nnc(CNC(=O)c2ccccc2F)n1C)C(=O)Nc1nccs1` (stereo not drawn): the B-score entry is “inactive”.

Consider `O=S1(=O)CCOC[C@H](CC2CCCCC2)N1Cc1ccc(F)cc1`, for which the B-score entry is “inactive”.

`Cc1ccc(C(=O)Oc2ccc(C(=S)N3CCOCC3)cc2)cc1`: the B-score result is “inactive”.

With `CCOc1ccc(/C(O)=C2/C(=O)C(=O)N(Cc3cccnc3)C2c2ccc(N(C)C)cc2)c(C)c1` (stereo not drawn), the B-score was -6.27 (active).

Regarding `Cc1ccc(S(=O)(=O)N(c2cccc(C)c2)C2CCS(=O)(=O)C2)cc1` (stereo not drawn), the B-score result is “inactive”.

In the case of `O=C(c1cnc(Cl)c(Cl)c1)N1CCN(S(=O)(=O)c2ccc(F)cc2)CC1`, the B-score entry is “inactive”.

Turning to `CC(C)(C)c1ccc(C(=O)NCc2nnc(SCC(=O)N3CCCc4ccccc43)n2-c2ccccc2)cc1`, the B-score result is “inactive”.

`COc1ccc2[nH]cc(CCN3C(=O)c4ccc(C(=O)O)cc4C3=O)c2c1`: the B-score entry was “inactive”.

As to `CCCCOc1ccc(NC(=O)[C@@H]2CCCN2C(=O)C2CCN(S(=O)(=O)c3ccc(C)cc3)CC2)cc1`, the B-score entry is “inactive”.

Regarding `CN1CCN(c2ccc(NC(=O)c3ccccc3)cc2)CC1`, the B-score result is “inactive”.

On to `Cc1cc(O)c(C2(O)C(=O)Nc3ccccc32)cc1C` (stereo not drawn), for which the B-score result is “inactive”.

For the compound `Cc1cc(=O)cc(C)n1-c1ccc(Cl)c(Cl)c1`, the B-score result was “inactive”.

In the case of `O=C1C2N=NN(CC(=O)N3N=C(c4cccc5ccccc45)CC3c3ccccc3)C2C(=O)N1c1ccccc1` (stereo not drawn), the B-score entry was “inactive”.

As for `COCCOC(=O)c1sc(=S)n(CCOC)c1N`, the B-score entry was “inactive”.

Regarding `O=C(Nc1ccccc1-c1nc2ccccc2[nH]c1=O)c1cccs1`, the B-score entry was “inactive”.

For the compound `CCN(CC)C(=O)CSc1ncnc2c1cnn2-c1ccccc1`, the B-score result is “inactive”.

`COc1ccccc1N(CC(=O)N/N=C(\C)c1ccccc1O)S(=O)(=O)c1ccc(C)cc1`: the B-score entry was “inactive”.

As to `COc1ccccc1OCCNCC(O)COc1cccc2[nH]c3ccccc3c12` (stereo not drawn), the B-score is -7.01 (active).

Consider `Cn1c(=O)n(C)c2cc(S(=O)(=O)Nc3ccc(F)cc3)ccc21`, for which the B-score entry was “inactive”.

Regarding `CC1CN(C(=O)c2cc(COc3c(F)cccc3F)on2)CCN1C` (stereo not drawn), the B-score result was “inactive”.

As to `Cc1ccc(CN2CCN(Cc3ccc4ncccc4c3)CC2CCO)cc1` (stereo not drawn), the B-score entry is “inactive”.

With `COc1ccc(CC(=O)Nc2c(C(N)=O)oc3ccccc23)cc1`, the B-score result was “inactive”.

For `Cc1ccccc1CS(=O)(=O)CC1(O)CCN(C(=O)c2cccc(C(F)(F)F)c2)CC1`, the B-score result is “inactive”.

Consider `Nc1c(N(CCO)C(=O)C2CCCCC2)c(=O)[nH]c(=O)n1Cc1ccccc1`, for which the B-score result is “inactive”.

Turning to `O=C(NCCO)C(=O)NCC(c1ccc2c(c1)OCO2)N1CCN(c2ccc(F)cc2)CC1` (stereo not drawn), the B-score entry was “inactive”.

Consider `COc1ccc(-c2cc(C3CCN(c4ncccc4[N+](=O)[O-])CC3)[nH]n2)cc1`, for which the B-score result is “inactive”.
